Bioassay records from PubChem.
MPTP block = blocks calcium-induced mitochondrial swelling; isolated mouse mitochondria, Ca2+ swelling absorbance, 30 min; inhibition, % at 10 µM; actives 1.4% (n = 360,000);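 active = inhibition of 50% or more, scaled per plate between neutral and stimulator controls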
Mdm2-MdmX inh = human Mdm2/MdmX binding inhibition. inhibition, % at 8 µM. actives 3% (n = 330,000). O15151+Q00987. SaOS-2 split-luciferase Mdm2/MdmX complementation, luminescence. AID 485346;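 active = inhibition of at least 50% at 8 µM in the primary screen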
Gli-Sufu antag = antagonists of Gli-Sufu signaling; Sufu-KO-LIGHT fibroblasts, Gli luciferase reporter luminescence; inhibition, % at 5 µM; actives 0.74% (n = 340,000);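 active = inhibition above about 55%, limit read from the data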
CSC inhib = blocks cancer stem cells; actives 1.1% (n = 300,000); inhibition, % at 7.5 µM; cancer stem cell-like cells viability, luminescence; in the data active = inhibition above about 75%; tested in HMLE shEcad cells
Beta cell apopt = beta cell apoptosis inhibition | INS-1E cytokine-induced death, ATP luminescence, 48 h; percent of positive-control rescue, neutral wells zero | protection from apoptosis, % (test concentration not listed) | actives 0.8% (n = 300,000) | AID 435005;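 active = Every replicate reaches about 75%, or at least half do and their mean reaches it too, limit read from the data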;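 also: higher means more ATP so stronger rescue from cytokine killing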
GRIN3A LBD mod = modulators (binders) of human NR3A ligand-binding domain | NR3A LBD differential scanning fluorimetry, Tm shift; 0% = protein alone, 100% = glycine-bound protein | Tm shift relative to glycine control, % at 25 µM | actives 2.5% (n = 340,000) | AID 1259313;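 active = melting temperature shift of at least 10% of the positive control shift, at one fixed dose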
Each line names hits and unclear results; the compound was inactive in the other large screens. An excerpt weighted towards active compounds, which were near 6.6% of everything screened.

CCOC(=O)c1cc(C)n(S(=O)(=O)c2ccc(C)cc2)c1C	GRIN3A LBD mod 13.7
CC(/C=C/c1ccccc1F)=N\NC(=O)c1cccc(F)c1	GRIN3A LBD mod 22.0 (no result: CSC inhib)
COC(=O)c1ccc2nc(-c3ccc(F)cc3)c(CC3CCCCC3)n2c1	none (no result: Mdm2-MdmX inh, Gli-Sufu antag, CSC inhib, Beta cell apopt, GRIN3A LBD mod)
COc1cc(NS(=O)(=O)c2ccc(C)cc2)c2c(c1N)C(=O)c1ccccc1C2=O	none (no result: Mdm2-MdmX inh, Gli-Sufu antag, CSC inhib, Beta cell apopt, GRIN3A LBD mod)
Clc1ccc2nc(-c3ccncc3)cc(-c3ccccc3)c2c1	GRIN3A LBD mod 24.2
COc1ccc(F)cc1S(=O)(=O)NCC(c1ccco1)N1CCc2ccccc2C1 (stereo unspecified)	none (no result: Beta cell apopt)
O=C(COC(=O)CC1CC2CCC1C2)NCc1ccc(F)cc1 (stereo unspecified)	none (no result: CSC inhib)
Cc1ccc2nc(-c3cccc(-c4cccc(Cl)c4)c3)c(NCc3ccccc3)n2c1	CSC inhib inconclusive, Beta cell apopt 94.3
Cc1c(C(N)=O)c(-c2ccccc2)nn1-c1ccccc1	none
O=C(Cn1ncc2c([nH]c3ccccc32)c1=O)N1CCOCC1	none
Clc1ccc(-c2nnc(-c3ccccc3)c(-c3c[nH]c4ccccc34)n2)cc1	none
N#CCC(=O)Nc1ccc(C(=O)OCc2ccccc2Oc2ccccc2)cc1	GRIN3A LBD mod 16.7
O=C(CN1CCN(Cc2ccc(F)cc2)CC1)Nc1nc2ccccc2s1	none
CC(C)(C)C(=O)Nc1nnc(COc2ccc(Cl)cc2)s1	none
COc1cc(OC)c2ccc(=O)oc2c1C(CCN1CCCC(C)C1)c1ccc2c(c1)OCO2 (stereo unspecified)	none
Cc1cc2nc(CS)[nH]c2cc1C	none
O=C(/C=C/c1ccc2c(c1)OCO2)NCCSCc1ccc(Cl)cc1	CSC inhib 93.0
Cc1cccc(NC(=O)/C=C/c2ccc([N+](=O)[O-])s2)c1	CSC inhib 107.1, Beta cell apopt 99.2, GRIN3A LBD mod 12.4 (no result: Mdm2-MdmX inh)
N#CCCn1cc(C(=O)Nc2ccc([N+](=O)[O-])cc2)c(-c2cc3ccccc3o2)n1	GRIN3A LBD mod 13.9
COc1ccccc1NC(NC(=O)c1cccnc1)C(Cl)(Cl)Cl (stereo unspecified)	none
O=c1[nH]c(CN2CCN(c3ccccn3)CC2)nc2c(Br)cc(Br)cc12	CSC inhib 81
O=C(N/N=C/c1cc(Br)ccc1OC(=O)c1ccc(Br)cc1)c1ccncc1	Beta cell apopt 92 (no result: CSC inhib)
O=C(Nc1ccc(F)cc1)c1cc2cc(Cl)ccc2[nH]1	none
C#CCOCCOCCOCCNc1nc(N2CCN(C(=O)CCCCCCCCCCNC(=O)[C@@H](CCSC)n3cc(CCO)nn3)CC2)nc(N2CCN(C(=O)CCCCCCCCCCNC(=O)[C@H](CCCN=C(N)N)n3cc(C[C@@H](C)CC)nn3)CC2)n1	none
COc1ccc(OCCCC(=O)Nc2ccc(S(=O)(=O)N3CCOCC3)cc2)cc1	GRIN3A LBD mod 11
CCc1ccc(CCC(=O)Nc2ccc(Br)cc2)o1	none
COc1cc(OC)cc(C(=O)NCC(=O)OCC(=O)Nc2ccc(C)c(S(=O)(=O)N3CCOCC3)c2)c1	none (no result: CSC inhib, Beta cell apopt)
O=C(O)CCCN1C(=O)/C(=C/c2ccc(-c3nc4ccccc4s3)o2)SC1=S	GRIN3A LBD mod 26
CCN(C(=O)CCC(=O)N(CC)c1ccccc1)c1ccccc1	none
COc1cc2ccccc2cc1C(=O)Nc1ccc2oc(=O)ccc2c1	GRIN3A LBD mod 15.2
O=C(N/N=C/c1c[nH]c2ccccc12)c1ccc(Cl)cc1	GRIN3A LBD mod 37.4 (no result: Beta cell apopt)
Cc1ccc(-c2cc(N)n(-c3ccccc3)n2)cc1	GRIN3A LBD mod 26
CCc1[nH]nc(C(=O)NC2CCCN(Cc3ccccc3F)C2)c1C (stereo unspecified)	none (no result: Beta cell apopt)
O=[N+]([O-])c1cc(Cl)c2cccnc2c1O	CSC inhib 98
O=C(Nc1ccccc1C(=O)O)c1cc(S(=O)(=O)Nc2cccc(F)c2)ccc1Cl	none
O=C(NC1CC1)C1=C[C@H](c2csc3ccccc23)C[C@H](OCCCCO)O1	none
CC(Oc1ccc(Cl)cc1Cl)C(=O)NNC(=O)c1ccncc1 (stereo unspecified)	none
CN(Cc1ccccc1)S(=O)(=O)c1ccccc1[N+](=O)[O-]	none
COc1ccc(NC(=S)NN(C)C(=S)Nc2ccc(OC)cc2)cc1	CSC inhib 123.3
O=C1NN(c2ccc(F)c(Cl)c2)C(=O)/C1=C\c1cccc(OC(=O)c2cccs2)c1	GRIN3A LBD mod 24
Cc1ccc(Nc2nc(-c3sc(C)nc3C)cs2)cc1	none
COc1ccc(C2NCCc3c2[nH]c2ccccc32)cc1CSc1nc2ccccc2s1 (stereo unspecified)	CSC inhib 115.6 (no result: Mdm2-MdmX inh)
CCCN1CCN(CCCNC(=O)c2ccc3c(c2)NC(=O)c2ccccc2S3)CC1	GRIN3A LBD mod 42
COc1cccc(NC(=O)c2nc(SC)ncc2Cl)c1	none
CC(=NO)C1CCC2C3CCC4=CC(=NO)CCC4(C)C3C(=O)CC12C (stereo unspecified)	GRIN3A LBD mod 18 (no result: Mdm2-MdmX inh, CSC inhib, Beta cell apopt)
CCCCOC(=O)c1ccc(NC(=O)c2c(OC)cccc2OC)cc1	none (no result: CSC inhib)
O=C(CCc1nc2ccccc2[nH]c1=O)OCC(=O)c1ccc(Cl)cc1	none
CC(C)C(=O)Nc1cccc(NC(=S)NC(=O)c2ccc3c(c2)OCO3)c1	GRIN3A LBD mod 11.6
O=c1c(/C=N/Nc2ccccc2)c(Sc2nnnn2-c2ccccc2)nc2ccccn12	GRIN3A LBD mod 16 (no result: Mdm2-MdmX inh, CSC inhib, Beta cell apopt)
COc1ccc(C(=O)CSc2nnc(CN3CCCCC3)n2-c2ccc(Cl)cc2)cc1OC	CSC inhib 140.1
O=C(Cn1cnc([N+](=O)[O-])n1)N/N=C/c1ccc(O)cc1O	CSC inhib 80.1 (no result: Beta cell apopt)
Cc1ccccc1Nc1nc(=O)c2cc([N+](=O)[O-])ccc2s1	none
O=S(=O)(O)c1ccc2c(c1)C(C(Cl)(Cl)Cl)OC(C(Cl)(Cl)Cl)O2 (stereo unspecified)	none (no result: Mdm2-MdmX inh, CSC inhib, Beta cell apopt)
COc1ccc(C(=O)NCCc2ccccc2)cc1[N+](=O)[O-]	none
Cc1ccccc1/C=N/NC(=O)c1ccc(-n2cnnn2)cc1	GRIN3A LBD mod 30
COc1cc2c(cc1Cl)/C(=C\CCN(C)C)c1ccccc1S2	GRIN3A LBD mod 18.0
CCC(C)Nc1nc(Cl)nc(NCCOc2ccccc2)n1 (stereo unspecified)	GRIN3A LBD mod 13.4
COc1cc(C(=O)NCc2ccc(C)cc2)ccc1OC(F)F	GRIN3A LBD mod 11.5
Cc1cccc(C)c1NC(=O)C1C2C=CC(C2)C1C(=O)O (stereo unspecified)	none
O=C(Nc1ccc(NC(=O)c2cccs2)cn1)c1ccccc1	GRIN3A LBD mod 14
CCN(CC)c1ccc(/C=N/NC(=O)Cc2cccs2)c(O)c1	Beta cell apopt 92 (no result: Mdm2-MdmX inh)
COc1ccc(-c2cc3nc(-c4ccccc4)cc(N4CCCC(O)C4)n3n2)cc1 (stereo unspecified)	CSC inhib 93.5
